Measured values as given in PubChem BioAssay AID1159580 (chemical genetic matrix, 2015).
Values joined by “and” are separate entries in the source; they are usually repeats but may differ in a detail not shown here. Identical values can stand only once. In all, about 5,500 compounds went through this assay and about 2,000 (36%) were called active. Another 18% or so got no clear call; they are omitted. No stated cut-off is given here; in the data, active means normalized growth mostly below about 0.91 (no sharp cut-off); inconclusive means no clear call, values can overlap the other calls; inactive means mostly above about 0.92. The list shows a part of the results.

Assay: chemical genetic growth profiling, strain panel (AID 1159580);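 further: tested at 20 µM; growth read once vehicle control cultures reached saturation at 30 °C; 1 = growth at the plate median or of vehicle wells; lower values mean less growth of the strain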
Conditions: S. cerevisiae deletion strains, growth OD

Measured: normalized growth

O=C1NC(=O)C(=O)C(=O)N1
inactive: locus YAL013W, strain DEP1, active compounds read low 1.01 | locus YAL021C, strain ccr4, active compounds read low 1 | locus YAL026C, strain drs2, active compounds read low 0.991 | locus YAL030W, strain snc1, active compounds read low 0.989 | locus YBL061C, strain skt5, active compounds read low 0.984 | locus YBR009C, strain hhf1, active compounds read low 0.997 | locus YBR021W, strain FUR4, active compounds read low 1.03 | locus YBR023C, strain chs3, active compounds read low 0.997 | locus YBR171W, strain sec66, active compounds read low 0.979 | locus YBR229C, strain ROT2, active compounds read low 1.01 | locus YBR231C, strain swc5, active compounds read low 0.986 | locus YBR279W, strain paf1, active compounds read low 0.993 | locus YCL011C, strain gbp2, active compounds read low 0.996 | locus YCL016C, strain dcc1, active compounds read low 0.995 | locus YCL029C, strain bik1, active compounds read low 0.984 | locus YCL061C, strain MRC1, active compounds read low 0.988 | locus YCL069W, strain vba3, active compounds read low 0.989 | locus YCR088W, strain abp1, active compounds read low 0.984 | locus YDL005C, strain med2, active compounds read low 0.984 | locus YDL035C, strain GPR1, active compounds read low 1.03 | locus YDL040C, strain nat1, active compounds read low 0.988 | locus YDL074C, strain BRE1, active compounds read low 1.04 | locus YDL101C, strain DUN1, active compounds read low 1.02 | locus YDL134C, strain PPH21, active compounds read low 1.02 | locus YDL185W, strain tfp1, active compounds read low 1 | locus YDL192W, strain arf1, active compounds read low 0.998 | locus YDR001C, strain nth1, active compounds read low 0.981 | locus YDR069C, strain doa4, active compounds read low 0.998 | locus YDR101C, strain arx1, active compounds read low 0.995 | locus YDR137W, strain rgp1, active compounds read low 0.999 | locus YDR150W, strain NUM1, active compounds read low 1.02 | locus YDR159W, strain sac3, active compounds read low 0.986 | locus YDR162C, strain NBP2, active compounds read low 1.02 | locus YDR195W, strain ref2 0.962 | locus YDR297W, strain sur2, active compounds read low 0.999 | locus YDR318W, strain mcm21, active compounds read low 0.993 | locus YDR334W, strain swr1, active compounds read low 0.99 | locus YDR335W, strain msn5, active compounds read low 0.995 | locus YDR388W, active compounds read low 0.98 | locus YDR392W, strain spt3, active compounds read low 0.979 | locus YDR502C, strain sam2, active compounds read low 1.01 | locus YEL003W, strain gim4, active compounds read low 0.989 | locus YEL037C, strain rad23, active compounds read low 0.996 | locus YEL061C, strain CIN8 (second series), active compounds read low 0.983 | locus YEL061C, strain CIN8, active compounds read low 1.01 | locus YER015W, strain faa2, active compounds read low 0.992 | locus YER016W, strain bim1, active compounds read low 0.99 | locus YER110C, active compounds read low 0.988 | locus YER111C, strain swi4, active compounds read low 0.986 | locus YER155C, strain BEM2 (second series), active compounds read low 0.98 | locus YER155C, strain BEM2, active compounds read low 1.01 | locus YER167W, strain BCK2, active compounds read low 1.03 | locus YFR010W, strain ubp6, active compounds read low 0.974 | locus YGL078C, strain dbp3, active compounds read low 0.985 | locus YGL086W, strain mad1, active compounds read low 1.01 | locus YGL167C, strain pmr1, active compounds read low 0.987 | locus YGL173C, strain kem1, active compounds read low 0.969 | locus YGL227W, strain vid30, active compounds read low 0.975 | locus YGL240W, strain doc1, active compounds read low 0.99 | locus YGL248W, strain PDE1, active compounds read low 1.02 | locus YGL253W, strain hxk2, active compounds read low 0.993 | locus YGR078C, strain PAC10, active compounds read low 1.02 | locus YGR135W, strain pre9, active compounds read low 1 | locus YGR229C, strain SMI1, active compounds read low 1.03 | locus YGR252W, strain gcn5, active compounds read low 1.03 | locus YHR013C, strain ard1, active compounds read low 0.991 | locus YHR027C, strain rpn1, active compounds read low 0.984 | locus YHR030C, strain SLT2, active compounds read low 1.01 and 0.971 | locus YHR079C, strain IRE1 (second series), active compounds read low 0.991 | locus YHR079C, strain IRE1, active compounds read low 0.971 | locus YHR094C, strain hxt1, active compounds read low 0.994 | locus YHR129C, strain ARP1, active compounds read low 1.01 | locus YHR142W, strain chs7, active compounds read low 0.988 | locus YHR200W, strain rpn10, active compounds read low 0.993 | locus YIL066C, strain RNR3, active compounds read low 1.03 | locus YIL073C, strain SPO22, active compounds read low 0.994 | locus YIL125W, strain kgd1, active compounds read low 1 | locus YIR030C, strain dcg1, active compounds read low 0.992 | locus YJL092W, strain hpr5, active compounds read low 0.991 | locus YJL095W, strain BCK1 (second series), active compounds read low 1 | locus YJL095W, strain BCK1, active compounds read low 1.01 and 0.96 | locus YJL115W, strain asf1, active compounds read low 0.978 | locus YJL129C, strain trk1, active compounds read low 1 | locus YJL134W, strain LCB3, active compounds read low 1.01 | locus YJL154C, strain vps35, active compounds read low 0.985 | locus YJL164C, strain tpk1, active compounds read low 1.01 | locus YJL166W, strain qcr8, active compounds read low 1 | locus YJL168C, strain set2, active compounds read low 0.988 | locus YJL187C, strain SWE1 (second series), active compounds read low 1.01 | locus YJL187C, strain SWE1, active compounds read low 0.989 | locus YJR043C, strain POL32, active compounds read low 1 | locus YJR066W, strain TOR1, active compounds read low 0.974
